From ChEMBL document CHEMBL4513148, “CO-ADD screening of Stellenbosch University (South Africa) compounds” come the findings set out here.

One assay relates to Staphylococcus aureus. The conditions noted are these: Concentration 32 ug.mL-1; ASSAY_TEST Inhibition of Bacterial Growth; detection method Absorption (OD600); MEDIA CAMHB; plate type 384well; NBS; CORNING #3640; time 18 hr.
Another assay relates to Escherichia coli. The conditions noted are these: Concentration 32 ug.mL-1; ASSAY_TEST Inhibition of Bacterial Growth; detection method Absorption (OD600); MEDIA CAMHB; plate type 384well; NBS; CORNING #3640; time 18 hr.

Entries with a potency or affinity are not part of this list.

One may read the Inhibition as the drop in the measured response relative to a control, in per cent.

With `CC(C)(CO)C(O)C(=O)NCCCOP(=O)(O)OCC1OC(n2ccc(N)nc2=O)C(O)C1O` (stereo unspecified), the Inhibition with Staphylococcus aureus is -4.3%; in the assay on Escherichia coli, -11.28%.

For the compound `CCCCCCCNS(=O)(=O)CCNC(=O)[C@H](O)C(C)(C)CO`, the figures for the Inhibition with Staphylococcus aureus and with Escherichia coli were 15.67% and -4.61%, respectively.

For `CCCCCCCNC(=O)CCNC(=O)C(O)C(C)(C)C` (stereo unspecified), the results for the Inhibition in the assay on Staphylococcus aureus and in the assay with Escherichia coli were 18.01% and -4.21%, respectively.

`CC(C)(C)C(O)C(=O)NCCC(=O)NCCc1ccccc1` (stereo unspecified): the values for the Inhibition in the assay on Staphylococcus aureus and in the assay with Escherichia coli were 10.92% and -6.19%, respectively.

Regarding `CC(C)(CO)[C@H](O)C(=O)NCCCc1cn(C[C@H]2O[C@@H](n3ccc(N)nc3=O)[C@H](O)[C@@H]2O)nn1`, the values for the Inhibition with Staphylococcus aureus and with Escherichia coli were 12.15% and -9.07%, respectively.

For `CC(C)(CO)[C@H](O)C(=O)NCCC(=O)OCc1cn(C[C@H]2O[C@@H](n3ccc(N)nc3=O)[C@H](O)[C@@H]2O)nn1`, the Inhibition is recorded as 8.97% in the assay on Staphylococcus aureus and -9.8% with Escherichia coli.

Regarding `CC(C)(CO)[C@@H](O)C(=O)NCCC(=O)NNCc1ccccc1`, the results for the Inhibition in the assay with Staphylococcus aureus and in the assay with Escherichia coli were 15.8% and -5.42%, respectively.

Consider `CC(C)(CO)[C@H](O)C(=O)NCc1cn(C[C@H]2O[C@@H](n3ccc(N)nc3=O)[C@H](O)[C@@H]2O)nn1`, for which the Inhibition was 13.05% with Staphylococcus aureus and -11.94% in the assay with Escherichia coli.

As for `CCCCCCCNC(=S)CCNC(=O)[C@H](O)C(C)(C)CO`, the figures for the Inhibition with Staphylococcus aureus and with Escherichia coli were 14.7% and -4.19%, respectively.

Take `CC(C)(CO)[C@@H](O)C(=O)NCCC(=S)NCCc1ccccc1`: the values for the Inhibition in the assay on Staphylococcus aureus and with Escherichia coli were 10.96% and -8.24%, respectively.

Regarding `CC(C)(CO)[C@H](O)C(=O)NCCc1cn(C[C@H]2O[C@@H](n3ccc(N)nc3=O)[C@H](O)[C@@H]2O)nn1`, the Inhibition in the assay on Staphylococcus aureus was -0.66%; with Escherichia coli it was -7.3%.

Regarding `CC(CC(=O)NCCc1ccccc1)NC(=O)[C@H](O)C(C)(C)CO` (stereo partly specified), the Inhibition is on record as 13.65% in the assay with Staphylococcus aureus and -6.39% with Escherichia coli.

On to `CC(C)(CN)C(O)C(=O)NCCC(=O)NCCc1ccccc1` (stereo unspecified), for which the Inhibition is recorded as 10.68% with Staphylococcus aureus and -6.66% with Escherichia coli.

As to `CC(C)(CO)[C@@H](O)C(=O)N/C=C/C(=O)NCCc1ccccc1`, the Inhibition with Staphylococcus aureus is given as 31.24%; in the assay on Escherichia coli, -5.06%.

With `CC(C)(CO)[C@H](O)C(=O)NCCC(=O)NCc1cn(C[C@H]2O[C@@H](n3ccc(N)nc3=O)[C@H](O)[C@@H]2O)nn1`, the results for the Inhibition in the assay on Staphylococcus aureus and with Escherichia coli were 2.11% and -13.27%, respectively.

Turning to `C#CCNC(=O)[C@H](O)C(C)(C)CO`, the Inhibition was 0.74% with Staphylococcus aureus and 3.62% in the assay on Escherichia coli.

As to `CC(C)(COP(=O)(O)O)[C@@H](O)C(=O)NCCC(=O)NCCc1ccccc1`, the results for the Inhibition in the assay on Staphylococcus aureus and with Escherichia coli were 15.25% and -8.26%, respectively.

Take `CCCCCCNNC(=O)CCNC(=O)[C@H](O)C(C)(C)CO`: the Inhibition with Staphylococcus aureus is given as 13.79%; in the assay on Escherichia coli, -4.33%.
